# Results as given in PubChem BioAssay AID504432 (National Center for Advancing Translational Sciences (NCATS), 2011).
# Inconclusive results are not listed. The source made the active and inactive calls. Calls follow the shape of the dose curve; as a rule, active = well fitted inhibition curve with a large enough effect; inconclusive = small, poorly fitted or top-dose-only effect, or another doubt; inactive = flat fitted curve, though single readings scatter.
# Assay: Confirmation Concentration-Response Assay for lipid storage modulators: for probe SAR round 2
# Details: Drosophila S3 cells, BODIPY lipid droplet fluorescence, 18-24 h
# Description: NIH Molecular Libraries Probe Production Centers Network [MLPCN] NIH Chemical Genomics Center [NCGC] MLPCN Grant: 1 R03 MH085686-01 Assay Submitter (PI): Beller, Mathias; Max-Planck-Institut fur Biophysikalische Chemie NCGC Assay Overview: Storing lipids as a reservoir for energy or the anabolism of elementary metabolites is a common feature of probably all cells and is conserved from bacteria to humans. The universal cellular lipid storage organelle is the so-called lipid storage droplet (LD). Although ubiquitous, LDs share a simple structure composed of a hydrophobic core that harbors the storage lipids, which is shielded by a droplet-specific phospholipid monolayer to which proteins are attached. […]
# We dispensed 4 uL of cells at 1.25 x 10^6 cells/mL into LoBase Aurora COC 1,536-well plates (black walled, clear bottom) with a bottle-valve solenoid-based dispenser (Aurora) to obtain 5,000 cells/well. […] Fluorescence was detected by excitation of the fluorophores with a 488-nm laser on an Acumen Explorer (TTP Lab Tech). […] Cells were detected using channel 3 (575- 640 nm) with 5-um width and 100-um depth filters. The ratio of the total intensity in PMT channel 1 over total intensity of channel 3 was also calculated. […]
compound,measurement,value
CCC/C=C/C/C=C/C=C/C=N/NN=O,Potency,2.81 µM (active)
